# Calls of active or inactive are those of the source. Unless noted, the rule behind the calls is not given here.
# Columns and labels:
# [1] = resazurin metabolic signal in HepG2 cells – cell-based, resazurin fluorescence, 24 h, PK04 Diversity Set, profiling panel (AID 1172); conditions: HepG2 viability, higher = more signal
# [2] = budding yeast growth changes without added modifier – OD600, strain BY4716, 24 h, basal condition, primary screen (AID 1173); conditions: S. cerevisiae BY4716 growth, OD600, 24 h; higher = more signal, called active from +8 up or from −8 down
# [3] = viability profiling in MM1S myeloma cells – cell-based, resazurin fluorescence, basal, 24 h, PK04 Diversity Set, profiling panel (AID 1174); conditions: higher = more signal, called active from +8 up or from −8 down;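 note: MM1S multiple myeloma cell line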
# [4] = biological target: Dihydroorotate dehydrogenase (quinone), mitochondrial (Plasmodium falciparum (isolate 3D7)) (UniProt Q08210); assay: inhibition of P. falciparum DHODH – biochemical, C-terminal His tag, absorbance 600 nm, primary screen (AID 1175); conditions: PfDHODH enzyme, DCIP absorbance 600 nm; higher = more signal, called active from +8 up or from −8 down;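 note: recombinant parasite enzyme with a five histidine tag at its C terminus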
# Chain of Dihydroorotate dehydrogenase (quinone), mitochondrial (Plasmodium falciparum (isolate 3D7)) (Q08210 whole entry, looked up): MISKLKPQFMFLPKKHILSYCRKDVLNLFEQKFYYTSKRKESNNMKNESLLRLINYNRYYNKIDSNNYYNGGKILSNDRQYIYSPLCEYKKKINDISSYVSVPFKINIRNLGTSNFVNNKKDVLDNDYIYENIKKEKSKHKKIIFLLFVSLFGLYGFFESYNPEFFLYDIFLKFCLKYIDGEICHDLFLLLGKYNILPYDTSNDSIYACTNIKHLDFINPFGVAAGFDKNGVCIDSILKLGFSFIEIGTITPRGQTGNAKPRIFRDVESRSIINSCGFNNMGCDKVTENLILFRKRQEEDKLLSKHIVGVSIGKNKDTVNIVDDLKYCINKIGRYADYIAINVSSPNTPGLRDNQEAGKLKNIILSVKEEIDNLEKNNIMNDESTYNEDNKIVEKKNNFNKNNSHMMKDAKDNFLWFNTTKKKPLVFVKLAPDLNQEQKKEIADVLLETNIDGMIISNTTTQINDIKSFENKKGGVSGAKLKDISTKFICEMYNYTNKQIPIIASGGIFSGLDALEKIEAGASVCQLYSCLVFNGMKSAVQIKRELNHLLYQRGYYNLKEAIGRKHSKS
# [5] = inhibition of PAO1 biofilm formation – strain PAO1, LB-PBS medium, absorbance 600 nm, primary screen (AID 1176); conditions: P. aeruginosa PAO1 growth/biofilm, A600, 12 h; higher = more signal
# [6] = growth modulation of vineyard yeast isolate – strain RM11-1a, OD600, basal, 24 h, primary screen (AID 1177);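 note: cultures grown under basal conditions with no added stressor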; conditions: S. cerevisiae RM11-1a growth, OD600, 24 h; higher = more signal, called active from +8 up or from −8 down
# [7] = growth of efflux-deficient E. coli DRC39 – strain DRC39, OD650, 24 h, E. coli filamentation inducers, primary screen (AID 1178);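 note: growth measured as culture turbidity by optical density at 650 nm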; conditions: E. coli DRC39 acrAB, higher = more signal, called active from +8 up or from −8 down
# [8] = growth of efflux-deficient E. coli DRC39 – strain DRC39, OD650, 48 h, E. coli filamentation inducers, primary screen (AID 1179);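 note: screen aims at cell division blockers that make cells filament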; conditions: E. coli DRC39 delta-acrAB growth, higher = more signal, called active from +8 up or from −8 down
# [9] = viability profiling in RPMI8226 myeloma cells – cell-based, resazurin fluorescence, basal, 24 h, PK04 Diversity Set, profiling panel (AID 1180); conditions: higher = more signal;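 note: RPMI8826 multiple myeloma cell line at 5000 cells per well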
# [10] = biological target: E3 ubiquitin-protein ligase XIAP (Homo sapiens) (UniProt P98170); assay: small molecules binding XIAP protein – biophysical, small-molecule microarray, fluorescence 635 nm, primary screen (AID 1181); conditions: higher = more signal;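 note: score merges 667 nm emission and signal to noise over triplicate slides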
# Chain of E3 ubiquitin-protein ligase XIAP (Homo sapiens) (P98170 whole entry, looked up, the tested form may be a part): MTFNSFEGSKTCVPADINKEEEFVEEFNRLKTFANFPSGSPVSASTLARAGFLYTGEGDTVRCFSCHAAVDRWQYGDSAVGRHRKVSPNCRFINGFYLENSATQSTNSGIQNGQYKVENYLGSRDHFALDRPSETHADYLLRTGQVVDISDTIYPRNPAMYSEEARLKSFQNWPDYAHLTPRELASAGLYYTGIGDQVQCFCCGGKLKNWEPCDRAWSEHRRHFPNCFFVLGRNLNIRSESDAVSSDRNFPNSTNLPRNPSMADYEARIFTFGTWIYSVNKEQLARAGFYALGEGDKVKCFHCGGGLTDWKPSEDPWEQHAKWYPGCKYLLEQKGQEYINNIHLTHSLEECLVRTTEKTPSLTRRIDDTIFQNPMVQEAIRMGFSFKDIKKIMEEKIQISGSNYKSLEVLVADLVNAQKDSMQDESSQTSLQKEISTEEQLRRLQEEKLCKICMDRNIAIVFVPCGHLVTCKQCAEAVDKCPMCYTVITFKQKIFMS
# [11] = system: XIP peptide (Xip251-270) binding; assay: XIP fragment 251-270 binding compounds – biochemical, small-molecule microarray, fluorescence 635/667 nm, 0.1 µg/mL protein, primary screen (AID 1182); conditions: fluorescent protein binding, 635 nm, higher = more signal, called active from +8 up or from −8 down
# [12] = system: XIP peptide (Xip251-270); assay: compounds binding XIP fragment 251-270 – biochemical, small-molecule microarray, fluorescence 635/667 nm, 0.5 µg/mL protein, primary screen (AID 1183); conditions: fluorescence 635 nm, higher = more signal
# [13] = blood-stage malaria parasite viability loss – strain 3D7, DAPI fluorescence, 100 nL, primary screen (AID 1184);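 note: parasites grown inside human red blood cells in medium with human serum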; conditions: P. falciparum 3D7 growth, 3 d, higher = more signal
# [14] = biological target: Homeobox protein Hox-A13 (Mus musculus) (UniProt Q62424); assay: disruptors of Hoxa13 oligonucleotide interaction – biochemical, fluorescence polarization, labeled oligonucleotide, primary screen (AID 1185); conditions: Hoxa13:DNA binding, 15 min, higher = more signal, called active from +8 up or from −8 down
# Chain of Homeobox protein Hox-A13 (Mus musculus) (Q62424 whole entry, looked up): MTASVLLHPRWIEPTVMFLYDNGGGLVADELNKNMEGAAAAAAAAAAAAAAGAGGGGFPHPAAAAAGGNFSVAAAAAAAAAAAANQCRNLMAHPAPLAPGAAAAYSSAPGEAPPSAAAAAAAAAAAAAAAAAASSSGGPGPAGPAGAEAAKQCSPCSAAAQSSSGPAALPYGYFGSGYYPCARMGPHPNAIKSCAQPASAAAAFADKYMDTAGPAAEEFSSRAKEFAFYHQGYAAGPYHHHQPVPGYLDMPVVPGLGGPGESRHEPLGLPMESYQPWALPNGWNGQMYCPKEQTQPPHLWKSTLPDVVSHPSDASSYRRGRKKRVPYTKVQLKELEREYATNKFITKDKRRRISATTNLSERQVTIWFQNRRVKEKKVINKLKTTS
# [15] = blockers of DNA damage checkpoint Chk1 activation – imaging, HeLa, hydroxyurea, phospho-Chk1 antibody, percent positive cells, primary screen (AID 1186); conditions: hydroxyurea-induced phospho-Chk1 immunofluorescence imaging, higher = more signal
# [16] = blockers of DNA damage checkpoint Chk1 activation – imaging, HeLa, hydroxyurea, phospho-Chk1 nuclear intensity, primary screen (AID 1187); conditions: hydroxyurea-induced phospho-Chk1 immunofluorescence imaging, higher = more signal
SMILES,z-score [1],z-score [2],z-score [3],composite z-score [4],z-score [5],z-score [6],z-score [7],z-score [8],z-score [9],composite z-score [10],composite z-score [11],composite z-score [12],z-score [13],z-score [14],z-score [15],z-score [16]
CC(C)c1ccc(NN2C(C(O)C(c3ccccc3)c3ccccc3)C=CC3C(=O)N(c4ccccc4)C(=O)C32)cc1 (centres undefined),-1.49,-0.141 (inactive),-1.35 (inactive),0.704 (inactive),0.642 (inactive),1.17 (inactive),-1.39 (inactive),-1.47 (inactive),-0.912,-0.0525,0.234 (inactive),0.739,-0.536,-2.67 (inactive),0.286 (inactive),0.207 (inactive)
C#CCN(CC=C(C)C)[C@H](CO)c1ccccc1,0.0941,-8.3 (active),0.101 (inactive),-2.54 (inactive),-0.635 (inactive),-0.0386 (inactive),-0.997 (inactive),-1.3 (inactive),-0.544,-0.165,0.102 (inactive),-0.564,-1.34,-0.2 (inactive),0.557 (inactive),0.457 (inactive)
O=C1c2ccccc2[C@@]2(Cc3ccccc3N(CC(F)(F)F)C2=O)[C@H](c2ccc(CO)cc2)N1Cc1ccccc1Cl,0.0685,0.386 (inactive),0.192 (inactive),-22.2 (active),0.848 (inactive),-0.399 (inactive),0.424 (inactive),-0.411 (inactive),0.638,0.176,0.0764 (inactive),0.182,-0.699,0.0876 (inactive),-0.19 (inactive),-0.245 (inactive)
C=CCC(OC(C)=O)[C@@H]1[C@@H](N(Cc2ccc(-c3cccc(C(F)(F)F)c3)o2)C(=O)Cc2ccc(F)cc2)c2cc(OCCCO)ccc2N1C(=O)Cc1ccc(OC)cc1 (some centres undefined),1.2,-0.546 (inactive),1.51 (inactive),-1.26 (inactive),0.0186 (inactive),-0.905 (inactive),0.559 (inactive),0.671 (inactive),1.06,0.0181,0.664 (inactive),-0.0147,-1.61,-1.69 (inactive),0.0521 (inactive),0.633 (inactive)
C=C(COC)/C(=C/C[C@@H](OC(C)=O)c1ccc(OCCO)cc1)c1cc(C(=O)OC)ccc1OC,0.453,0.166 (inactive),-0.252 (inactive),-0.72 (inactive),0.862 (inactive),0.303 (inactive),0.193 (inactive),0.0514 (inactive),-0.395,-0.353,2.57 (inactive),0.762,-3.06,-4.45 (inactive),-0.307 (inactive),-0.333 (inactive)
COCCCNC(=O)C1N=C(c2ccc(OCCCO)cc2)N(c2ccccc2)O1 (centres undefined),0.522,-0.5 (inactive),-0.441 (inactive),0.0216 (inactive),-1.45 (inactive),0.254 (inactive),0.516 (inactive),1.03 (inactive),0.694,0.819,1.84 (inactive),0.779,-0.572,-2.25 (inactive),-0.0836 (inactive),0.164 (inactive)
COCCn1c(C(=O)N2CCCC2)cc2c1C[C@H]1CN(C(=O)c3ccccc3)[C@@](Cc3ccc(F)cc3)(C(=O)OC)[C@@H]21,0.203,0.734 (inactive),-0.829 (inactive),-0.343 (inactive),0.315 (inactive),0.39 (inactive),-0.0243 (inactive),-0.622 (inactive),-1.37,0.0927,0.254 (inactive),0.794,-1.01,-5.83 (inactive),0.0536 (inactive),0.375 (inactive)
C=CCC(OC(C)=O)[C@@H]1[C@@H](N(Cc2ccc(-c3cccc(C(F)(F)F)c3)o2)C(=O)c2ccc(-c3ccccc3)cc2)c2cc(OCCCO)ccc2N1C(=O)c1ccc(-c2ccccc2)cc1 (some centres undefined),-0.645,1.03 (inactive),0.0516 (inactive),0.0524 (inactive),0.268 (inactive),0.609 (inactive),-0.386 (inactive),-0.487 (inactive),0.0033,0.0471,-0.462 (inactive),-1.09,-0.29,-0.737 (inactive),0.216 (inactive),0.187 (inactive)
O=C1OCCC/C=C\[C@H]2OC34C=CCN(CCN5CCOCC5)C(=O)[C@H]3N(CCCO)C(=O)[C@@H]4C12 (some centres undefined),-0.0764,-0.314 (inactive),-0.146 (inactive),-0.053 (inactive),-0.525 (inactive),-1.22 (inactive),-0.0395 (inactive),-0.125 (inactive),0.125,0.138,0.976 (inactive),-1.17,0.211,-6.44 (inactive),0.697 (inactive),0.826 (inactive)

# — PubChem BioAssay
